# About 79,000 compounds went through this panel and 15% of them were active in at least one assay; those are over-represented in the sample as a whole. Values without a mark were called inactive. Activity calls are given as the source filed them. No stated cut-off is given here; in the data, active means growth inhibition above about 70%; inactive means the rest.
# Columns and labels:
# [1] = NCI Yeast Anticancer Drug Screen. Data for the rad52 strain (AID 147);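 further: 0% = growth of vehicle-treated control cultures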; settings: S. cerevisiae rad52 mutant growth inhibition, active compounds read high
# Procedure, shortened: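 The repair-mutant yeast strain was incubated with compounds, then growth was read and inhibition derived relative to vehicle.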
# [2] = NCI Yeast Anticancer Drug Screen. Data for the wt1 strain (AID 149);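 further: 0% = growth of vehicle-treated wt1 cultures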; settings: S. cerevisiae wt1 strain (SPY 50644) growth inhibition, active compounds read high
# Procedure, shortened: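 Using yeast strain wt1, compound-induced growth inhibition was determined against vehicle-treated cultures.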
# [3] = NCI Yeast Anticancer Drug Screen. Data for the rad50EPP+ strain (AID 151);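 further: 0% = growth of vehicle-treated control cultures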; settings: S. cerevisiae rad50 mutant strain, active compounds read high
# Procedure, shortened: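 Vehicle-normalised growth inhibition; rad50EPP+ yeast strain, altered in DNA damage repair, compound-treated.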
# [4] = NCI Yeast Anticancer Drug Screen. Data for the mgt1 strain (AID 153); settings: S. cerevisiae mgt1 mutant growth inhibition, active compounds read high
# Procedure, shortened: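 Vehicle-normalized growth inhibition is determined in mgt1 yeast, a strain selected for a defined alteration in DNA repair or cell cycle control.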
# [5] = NCI Yeast Anticancer Drug Screen. Data for the rad50 strain (AID 155);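 further: 0% = growth of vehicle-only cultures of the same strain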; settings: S. cerevisiae rad50 strain growth inhibition, active compounds read high
# Procedure, shortened: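 Relative growth inhibition (compound vs vehicle) was measured in yeast with a defined repair-gene alteration.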
# [6] = NCI Yeast Anticancer Drug Screen. Data for the mec2-1 strain (AID 157); settings: S. cerevisiae mec2-1 strain, active compounds read high
# Procedure, shortened: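 Mutant yeast (mec2-1) grown with compound; growth inhibition relative to vehicle control reported.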
# [7] = NCI Yeast Anticancer Drug Screen. Data for the rad14 strain (AID 159);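 further: 0% = growth of vehicle-treated control cultures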; settings: S. cerevisiae rad14 strain growth inhibition, active compounds read high
# Procedure, shortened: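 Screen for anticancer potential: a yeast strain altered in DNA damage repair is grown with compound, and reduced growth is quantified against vehicle controls.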
# [8] = NCI Yeast Anticancer Drug Screen. Data for the sgs1 mgt1 strain (AID 161);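 further: 0% = growth of cultures given vehicle only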; settings: S. cerevisiae sgs1 mgt1 strain, active compounds read high
# Procedure, shortened: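 Yeast cells carrying a defined DNA-repair defect were exposed to test compounds. Growth inhibition was measured relative to vehicle-treated controls.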
# [9] = NCI Yeast Anticancer Drug Screen. Data for the CLN2oe strain (AID 163);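 further: 0% = growth of vehicle-only control cultures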; settings: S. cerevisiae CLN2oe strain, active compounds read high
# Procedure, shortened: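 Compounds are applied to yeast harbouring a defined cell-cycle control change; reduced growth compared with vehicle-treated controls gives the value.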
# [10] = NCI Yeast Anticancer Drug Screen. Data for the cln2 rad14 strain (AID 165);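 further: 0% = growth equal to vehicle treated cultures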; settings: S. cerevisiae cln2 rad14 strain, active compounds read high
# Procedure, shortened: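 Readout is yeast growth inhibition versus vehicle-treated controls, using a strain with cln2 and rad14 alterations exposed to compound.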
# [11] = NCI Yeast Anticancer Drug Screen. Data for the bub3 strain (AID 167); settings: S. cerevisiae bub3 mutant strain, active compounds read high
# Procedure, shortened: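 Screening used yeast with an engineered genetic alteration affecting cell cycle control. Compound-exposed cultures were compared with vehicle cultures, and reduced growth was taken as inhibition.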
# [12] = NCI Yeast Anticancer Drug Screen. Data for the wt2 strain (AID 169);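 further: 0% = growth of vehicle-treated yeast cultures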; settings: S. cerevisiae wt2 strain growth inhibition, active compounds read high
# Procedure, shortened: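 Against vehicle-treated controls, the growth of yeast exposed to each compound was compared, and the inhibition was recorded.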
# [13] = NCI Yeast Anticancer Drug Screen. Data for the mlh1 strain (AID 171);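 further: 0% = growth of vehicle-treated control cultures of the same strain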; settings: S. cerevisiae mlh1 strain growth inhibition, active compounds read high
# Procedure, shortened: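 Measured: yeast growth. Reference: vehicle-treated controls. Organism: strain with a defined alteration affecting DNA damage repair or cell cycle control, treated with compound.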
# [14] = NCI Yeast Anticancer Drug Screen. Data for the sgs1 strain (AID 173);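 further: 0% = growth of vehicle-only control cultures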; settings: S. cerevisiae sgs1 mutant, active compounds read high
# Procedure, shortened: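 Each compound was added to cultures of the altered yeast strain. Growth was recorded, and inhibition was derived by comparison with vehicle controls.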
# [15] = NCI Yeast Anticancer Drug Screen. Data for the mlh1 rad18 strain (AID 175); settings: S. cerevisiae mlh1 rad18 strain growth inhibition, active compounds read high
# Procedure, shortened: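 Genetically defined yeast (DNA repair-deficient) exposed to compounds; growth inhibition determined relative to vehicle.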
# [16] = NCI Yeast Anticancer Drug Screen. Data for the rad18 strain (AID 177); settings: S. cerevisiae rad18 mutant growth inhibition, active compounds read high
# Procedure, shortened: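 Vehicle-treated cultures served as the baseline for scoring compound-induced growth inhibition in DNA-repair-mutant yeast.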
# [17] = at 5.0 µM (retest, dose inferred, filed as 0.5)
# [18] = at 50.0 µM (retest, dose inferred, filed as 5.0)
structure (smiles),measurement,setting,value
NNc1ccccc1-c1nc2ccccc2[nH]1,growth inhibition,[1]; at 1.2 µM,1%
same,growth inhibition,[1]; at 3.7 µM,7%
same,growth inhibition,[1]; at 11.0 µM,9%
same,growth inhibition,[1]; at 33.0 µM,17%
same,growth inhibition,[1]; at 100.0 µM,60%
same,growth inhibition,[2]; at 1.2 µM,-4%
same,growth inhibition,[2]; at 3.7 µM,-3%
same,growth inhibition,[2]; at 11.0 µM,-5%
same,growth inhibition,[2]; at 33.0 µM,-4%
same,growth inhibition,[2]; at 100.0 µM,25%
same,growth inhibition,[3]; at 1.2 µM,2%
same,growth inhibition,[3]; at 3.7 µM,6%
same,growth inhibition,[3]; at 11.0 µM,12%
same,growth inhibition,[3]; at 33.0 µM,24%
same,growth inhibition,[3]; at 100.0 µM,59%
same,growth inhibition,[4]; at 1.2 µM,-3%
same,growth inhibition,[4]; at 3.7 µM,-2%
same,growth inhibition,[4]; at 11.0 µM,0%
same,growth inhibition,[4]; at 33.0 µM,-1%
same,growth inhibition,[4]; at 100.0 µM,48%
same,growth inhibition,[5]; at 1.2 µM,-1%
same,growth inhibition,[5]; at 3.7 µM,5%
same,growth inhibition,[5]; [17],-144%
same,growth inhibition,[5]; at 11.0 µM,6%
same,growth inhibition,[5]; at 33.0 µM,26%
same,growth inhibition,[5]; [18],53%
same,growth inhibition,[5]; at 50.0 µM,75.9% (active)
same,growth inhibition,[5]; at 100.0 µM,60%
same,growth inhibition,[6]; at 1.2 µM,3%
same,growth inhibition,[6]; at 3.7 µM,3%
same,growth inhibition,[6]; [17],-50%
same,growth inhibition,[6]; at 11.0 µM,2%
same,growth inhibition,[6]; at 33.0 µM,1%
same,growth inhibition,[6]; [18],-40%
same,growth inhibition,[6]; at 50.0 µM,48.4%
same,growth inhibition,[6]; at 100.0 µM,20%
same,growth inhibition,[7]; at 1.2 µM,-2%
same,growth inhibition,[7]; at 3.7 µM,-5%
same,growth inhibition,[7]; at 11.0 µM,-1%
same,growth inhibition,[7]; at 33.0 µM,0%
same,growth inhibition,[7]; at 100.0 µM,49%
same,growth inhibition,[8]; [17],-61%
same,growth inhibition,[8]; [18],27%
same,growth inhibition,[8]; at 50.0 µM,11.7%
same,growth inhibition,[9]; at 1.2 µM,-2%
same,growth inhibition,[9]; at 3.7 µM,-1%
same,growth inhibition,[9]; at 11.0 µM,-3%
same,growth inhibition,[9]; at 33.0 µM,-9%
same,growth inhibition,[9]; at 100.0 µM,35%
same,growth inhibition,[10]; [17],-63%
same,growth inhibition,[10]; [18],-73%
same,growth inhibition,[10]; at 50.0 µM,32.1%
same,growth inhibition,[11]; at 1.2 µM,-6%
same,growth inhibition,[11]; at 3.7 µM,-4%
same,growth inhibition,[11]; [17],-65%
same,growth inhibition,[11]; at 11.0 µM,-3%
same,growth inhibition,[11]; at 33.0 µM,-3%
same,growth inhibition,[11]; [18],-30%
same,growth inhibition,[11]; at 50.0 µM,76.9% (active)
same,growth inhibition,[11]; at 100.0 µM,30%
same,growth inhibition,[12]; at 1.2 µM,1%
same,growth inhibition,[12]; at 3.7 µM,0%
same,growth inhibition,[12]; at 11.0 µM,-1%
same,growth inhibition,[12]; at 33.0 µM,-1%
same,growth inhibition,[12]; at 100.0 µM,47%
same,growth inhibition,[13]; at 1.2 µM,6%
same,growth inhibition,[13]; at 3.7 µM,-3%
same,growth inhibition,[13]; at 11.0 µM,-3%
same,growth inhibition,[13]; at 33.0 µM,-3%
same,growth inhibition,[13]; at 100.0 µM,47%
same,growth inhibition,[14]; at 1.2 µM,0%
same,growth inhibition,[14]; at 3.7 µM,1%
same,growth inhibition,[14]; at 11.0 µM,0%
same,growth inhibition,[14]; at 33.0 µM,-1%
same,growth inhibition,[14]; at 100.0 µM,47%
same,growth inhibition,[15]; [17],-114%
same,growth inhibition,[15]; [18],-3%
same,growth inhibition,[15]; at 50.0 µM,91% (active)
same,growth inhibition,[16]; at 1.2 µM,0%
same,growth inhibition,[16]; at 3.7 µM,-2%
same,growth inhibition,[16]; at 11.0 µM,0%
same,growth inhibition,[16]; at 33.0 µM,0%
same,growth inhibition,[16]; at 100.0 µM,48%
CCCCCCCCCCCCCCCCCCNC(=S)/N=C/c1c(O)c2ccccc2[nH]c1=O,growth inhibition,[1]; at 1.2 µM,7%
same,growth inhibition,[1]; at 3.7 µM,4%
same,growth inhibition,[1]; at 11.0 µM,16%
same,growth inhibition,[1]; at 33.0 µM,11%
same,growth inhibition,[1]; at 100.0 µM,12%
same,growth inhibition,[2]; at 1.2 µM,-32%
same,growth inhibition,[2]; at 3.7 µM,-6%
same,growth inhibition,[2]; at 11.0 µM,-3%
same,growth inhibition,[2]; at 33.0 µM,-3%
same,growth inhibition,[2]; at 100.0 µM,-3%
same,growth inhibition,[3]; at 1.2 µM,1%
same,growth inhibition,[3]; at 3.7 µM,3%
same,growth inhibition,[3]; at 11.0 µM,12%
same,growth inhibition,[3]; at 33.0 µM,29%
same,growth inhibition,[3]; at 100.0 µM,40%
same,growth inhibition,[4]; at 1.2 µM,1%
same,growth inhibition,[4]; at 3.7 µM,4%
same,growth inhibition,[4]; at 11.0 µM,2%
same,growth inhibition,[4]; at 33.0 µM,1%
same,growth inhibition,[4]; at 100.0 µM,0%
same,growth inhibition,[5]; at 1.2 µM,-1%
same,growth inhibition,[5]; at 3.7 µM,0%
same,growth inhibition,[5]; [17],-12%
same,growth inhibition,[5]; at 11.0 µM,1%
same,growth inhibition,[5]; at 33.0 µM,1%
same,growth inhibition,[5]; [18],61%
same,growth inhibition,[5]; at 50.0 µM,63%
same,growth inhibition,[5]; at 100.0 µM,-1%
same,growth inhibition,[6]; at 1.2 µM,0%
same,growth inhibition,[6]; at 3.7 µM,2%
same,growth inhibition,[6]; [17],-5%
same,growth inhibition,[6]; at 11.0 µM,-3%
same,growth inhibition,[6]; at 33.0 µM,2%
same,growth inhibition,[6]; [18],27%
same,growth inhibition,[6]; at 50.0 µM,6.6%
same,growth inhibition,[6]; at 100.0 µM,-1%
same,growth inhibition,[7]; at 1.2 µM,1%
same,growth inhibition,[7]; at 3.7 µM,1%
same,growth inhibition,[7]; at 11.0 µM,0%
same,growth inhibition,[7]; at 33.0 µM,4%
same,growth inhibition,[7]; at 100.0 µM,4%
same,growth inhibition,[8]; [17],4%
same,growth inhibition,[8]; [18],26%
same,growth inhibition,[8]; at 50.0 µM,86.5% (active)
same,growth inhibition,[9]; at 1.2 µM,-4%
same,growth inhibition,[9]; at 3.7 µM,-3%
same,growth inhibition,[9]; at 11.0 µM,2%
same,growth inhibition,[9]; at 33.0 µM,-7%
same,growth inhibition,[9]; at 100.0 µM,3%
same,growth inhibition,[10]; [17],-7%
same,growth inhibition,[10]; [18],16%
same,growth inhibition,[10]; at 50.0 µM,-24%
same,growth inhibition,[11]; at 1.2 µM,-4%
same,growth inhibition,[11]; at 3.7 µM,-4%
same,growth inhibition,[11]; [17],-25%
same,growth inhibition,[11]; at 11.0 µM,-2%
same,growth inhibition,[11]; at 33.0 µM,-5%
same,growth inhibition,[11]; [18],69%
same,growth inhibition,[11]; at 50.0 µM,72.3% (active)
same,growth inhibition,[11]; at 100.0 µM,26%
